Spn DPM-DC inh = blocks S. pneumoniae diphosphomevalonate decarboxylase. calls only at 10 µM. 0.49% of 65,000 active. purified DPM-DC, PK/LDH coupled NADH fluorescence;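 active = the 320 compounds with the highest percent inhibition in the single-dose primary screen, excluding strongly autofluorescent ones, cut at about 32% in these data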;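 note: kinetic rate of NADH fluorescence loss reporting ADP formed by the decarboxylase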
Autofluor 339 = intrinsic fluorescence of library compounds, ex339/em460 – biochemical, MLSMR library, data from DPM-DC assay, artefact control, profiling panel | compound autofluorescence, ex339/em460 nm, NADH buffer; active compounds read high; 1 = no-compound wells, NADH background | fluorescence fold increase at 10 µM | 5.5% of 65,000 active;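 active = at 10 µM, mean starting fluorescence two-fold or more over control wells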;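 note: signal is the first read of a kinetic run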
Abs 340nm = absorbance at 340 nm. compound absorbance at 340 nm, fold over control. fold change at 10 µM. 65,000 tested, under 10 active. AID 708;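 active = at 10 µM dose, initial 340 nm absorbance at least 2 fold that of control wells; inactive = change under 2 fold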;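 note: initial absorbance extrapolated from kinetic A340 decline of NADH oxidation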
PMK inhibit = inhibitors of Streptococcus pneumoniae phosphomevalonate kinase | purified PMK, PK/LDH-coupled NADH absorbance 340 nm | 0.49% of 65,000 active | inhibition, % at 10 µM | AID 539;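 active = top-ranked compounds by inhibition in the single 10 µM screen, taking a fixed number of the strongest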
NADH enzymes = blocks coupling enzymes of NAD/NADH assays. IC50, µM (highest dose often 10 µM). 0.02% of 65,000 active. coupled PK/LDH NADH assays, four targets;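 active = single-dose screening hits from any of four coupled enzyme assays that gave an IC50 when retested across doses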;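 note: the DPM-DC format reads NADH fluorescence rather than 340 nm absorbance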
MK inhibit = S. pneumoniae mevalonate kinase inhibition | purified MK, PK/LDH-coupled NADH absorbance 340 nm | inhibition, % at 10 µM | 0.48% of 65,000 active;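 active = ranked among the strongest by inhibition in the single 10 µM screen, a fixed top-ranked set picked for dose follow-up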
Of the large screens only hits and unclear results are named; the others gave an inactive call; [ ] = remark or other dose. In the library only some 6.8% were active in any assay of this set; here they are far more common.

CCOC(=O)c1cc2c(=O)n3ccccc3nc2n(CCCOC)c1=NC(C)=O	Autofluor 339 2.4 (not shown: Spn DPM-DC inh)
CC1CCN(Cc2nc3c(c(=O)n(C)c(=O)n3C)n2CCN2CCOCC2)CC1	none
O=C(c1cncc(Br)c1)N1CCN(c2ccc(N3CCOCC3)nn2)CC1	Autofluor 339 2.15 (not shown: Spn DPM-DC inh)
CCOC(=O)c1ccc2[nH]c3c(c2c1)CN(C)CC3	none
O=C(Nc1ccc(-c2nc3ccccc3o2)c(O)c1)c1cc(-n2cnnc2)ccc1Cl	Autofluor 339 3.9 (not shown: Spn DPM-DC inh)
COC(=O)c1ccccc1NC(=O)N1CCN(C(=O)c2ccco2)CC1	none
CCOC(=O)C1CCCN(C(=O)c2ccc(OCC)cc2)C1 (configuration not stated)	none
Cc1noc(C)c1COC(=O)CCCc1nc2ccccc2s1	none
Brc1c(CSc2nncn2-c2ccccc2)nc2ncccn12	Autofluor 339 4 (not shown: Spn DPM-DC inh)
CCOC(=O)c1oc2cc(OCC(N)=O)ccc2c(=O)c1-c1ccc(OC)c(OC)c1	none
CC(=O)Nc1nc2n(n1)C(c1ccc(Cl)cc1)C=C(C)N2 (configuration not stated)	Autofluor 339 4.9 (not shown: Spn DPM-DC inh)
Cc1cccc(NS(=O)(=O)c2cccc3cccnc23)n1	none
OCCN1CCN(c2ncnc3c2sc2nc(N4CCOCC4)c4c(c23)CCC4)CC1	Autofluor 339 2.1 (not shown: Spn DPM-DC inh)
CC(C)c1nnc(NC(=O)c2cccs2)s1	none
O=C1c2oc3ccccc3c(=O)c2C(c2ccc(Cl)cc2)N1c1ncccn1 (configuration not stated)	none
COc1ccc(S(=O)(=O)N2CCC(N3CCCCC3)CC2)cc1	none
CCOC(=O)c1cnc2sc3c(n2c1=O)CCCC3	Autofluor 339 5.04 (not shown: Spn DPM-DC inh)
COCC(=O)Nc1ccc(-c2cn3cccnc3n2)cc1	Autofluor 339 5.2 (not shown: Spn DPM-DC inh)
CCN1CC=C2C(C#N)=C(N)C(C#N)(C#N)C(CCc3ccccc3)C2C1 (configuration not stated)	Autofluor 339 5.1 (not shown: Spn DPM-DC inh)
COc1ccc(-c2cc(C(F)(F)F)nc(SCC(=O)N3CC(C)OC(C)C3)n2)cc1OC (configuration not stated)	Autofluor 339 3.48 (not shown: Spn DPM-DC inh)
N#Cc1nc(-c2ccccc2Cl)oc1N1CCCCC1	none
CCOC(=O)C(C)(C)C(=O)C(C)(C)C(O)c1ccccn1 (configuration not stated)	none
COc1ccc(NC(C)=O)cc1NC(=O)CSc1nnc(-c2ccc(F)cc2)n1N	none
COC(=O)c1[nH]c2cccc(OC)c2c1NC(=O)CCN1CCN(c2ccccc2OC)CC1	Spn DPM-DC inh active, Autofluor 339 3.12
CCCCS(=O)(=O)C(=C1Nc2ccccc2N1)S(=O)(=O)CCCC	PMK inhibit 26.0
CC(=O)c1cc2cc(O)ccc2o1	Autofluor 339 4.4 (not shown: Spn DPM-DC inh)
Cn1cc(C(=O)N2CCN(C(=O)c3ccco3)CC2)c2c3ccccc3n(C)c2c1=O	Autofluor 339 3.45
CN(C(=O)C1CCCO1)c1nnc(-c2ccncc2)s1 (configuration not stated)	Autofluor 339 2.6 (not shown: Spn DPM-DC inh)
O=C(CCn1c(=S)[nH]c2cc3c(cc2c1=O)OCO3)N1CCN(C2CCCCC2)CC1	none
CCOc1cc(S(=O)(=O)NCC2OCCc3ccccc32)c(OCC)cc1-n1cnnn1 (configuration not stated)	Autofluor 339 3.87 (not shown: Spn DPM-DC inh)
O=c1nc2n(c3c4c(sc13)CCC4)CCC2	none
COc1ccc(Cl)cc1S(=O)(=O)N1CCN(C(=O)c2ccco2)CC1	none
Cc1csc2ncc(C(=O)NCc3ccccn3)c(=O)n12	Autofluor 339 2.1 (not shown: Spn DPM-DC inh)
CCC(C)NC(=O)c1c(N)n(/N=C/c2ccccn2)c2nc3ccccc3nc12 (configuration not stated)	none
O=C(Cc1cn2ccsc2n1)OCc1ccccc1	none
O=C(O)CCc1nc2ccccc2n(CCc2ccccc2)c1=O	Autofluor 339 2.3
CCc1ccccc1NC(=O)CSc1nnc(-c2ccco2)n1N	none
COC(=O)CCn1nnc(-c2ccc(C(C)C)cc2)n1	Autofluor 339 3
Cc1cccc(NS(=O)(=O)c2ccccc2)n1	Autofluor 339 2.1 (not shown: Spn DPM-DC inh)
Cc1ccc2[nH]c(=O)c(CN(CC3CCCO3)C(=O)c3ccco3)cc2c1 (configuration not stated)	none
Cc1oc2c(CN3CCCC3)c(O)ccc2c(=O)c1-c1ccccc1	Autofluor 339 3 (not shown: Spn DPM-DC inh)
Nc1cc(C(=O)O)ccc1Nc1ccccc1	Spn DPM-DC inh active
Cc1nn(-c2ccccc2)c2sc(C(=O)OCc3nnc(-c4ccccc4)o3)cc12	none
O=C(NCc1ccco1)c1ccc2c(=O)n(CC3CCCO3)c(=S)[nH]c2c1 (configuration not stated)	none
